# Source: PubChem BioAssay AID504375 (National Center for Advancing Translational Sciences (NCATS), 2011)
# In all, about 1,600 compounds went through this assay and about 25 (2%) were called active. About 7% were inconclusive and are not listed. The call rests on the fitted dose curve; in most records, active means well fitted inhibition curve with a large enough effect; inconclusive means small, poorly fitted or top-dose-only effect, or effect the other way; inactive means no such curve, though single readings can be large or run the other way. The sample as a whole holds a higher share of actives than the screen did.
# Molecular target: Runt-related transcription factor 1 (Homo sapiens) + Core-binding factor subunit beta (Homo sapiens) (UniProt Q01196+Q13951)
# Sequence (Q01196 whole entry, looked up): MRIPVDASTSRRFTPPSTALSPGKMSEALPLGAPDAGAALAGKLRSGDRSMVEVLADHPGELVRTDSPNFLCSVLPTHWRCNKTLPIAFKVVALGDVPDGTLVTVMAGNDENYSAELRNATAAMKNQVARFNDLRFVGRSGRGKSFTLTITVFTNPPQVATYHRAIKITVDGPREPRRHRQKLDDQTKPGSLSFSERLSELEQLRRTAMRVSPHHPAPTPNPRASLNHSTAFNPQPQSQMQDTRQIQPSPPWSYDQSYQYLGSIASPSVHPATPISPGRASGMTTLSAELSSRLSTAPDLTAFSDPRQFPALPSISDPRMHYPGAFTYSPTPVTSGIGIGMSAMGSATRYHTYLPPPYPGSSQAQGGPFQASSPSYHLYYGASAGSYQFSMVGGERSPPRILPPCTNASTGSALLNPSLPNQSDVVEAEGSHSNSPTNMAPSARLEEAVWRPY
# Sequence (Q13951 whole entry, looked up): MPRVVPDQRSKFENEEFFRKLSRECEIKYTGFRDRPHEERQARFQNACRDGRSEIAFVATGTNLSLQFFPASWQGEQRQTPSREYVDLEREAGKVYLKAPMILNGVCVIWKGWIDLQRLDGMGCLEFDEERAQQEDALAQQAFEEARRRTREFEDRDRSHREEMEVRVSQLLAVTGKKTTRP
# Assay: qHTS Assay for Compounds Blocking the Interaction Between CBF-beta and RUNX1 for the Treatment of Acute Myeloid Leukemia: Hit Validation with Orthogonal Assay
# Conditions: CBFbeta-RUNX1 binding orthogonal assay, biochemical; series mostly up to 41 µM; activity change, negative = inhibition: at the top concentration
# Description: NIH Chemical Genomics Center [NCGC]
# NIH Molecular Libraries Probe Production centers Network [MLPCN]
# Assay Submitter (PI): Paul Liu
# Core Binding Factor (CBF) abnormalities are associated with 20-25% of all acute myeloid leukemias (AML), of which 5-10% are further sub classified as acute myelomonocytic leukemia with eosinophilia, also known as M4Eo in the FAB classification scheme. This subtype of leukemia is usually associated with chromosome 16 inversion (p13:q22). Chromosome 16 inversion results in formation of the fusion oncogene CBFB-MYH11, which encodes the fusion protein CBF-beta-SMMHC.
# It has been hypothesized that the interference of CBF-beta and RUNX1 binding could have therapeutic implications for patients with CBF mediated leukemias. We developed a CBF-beta and RUNX1 binding assay in AlphaScreenTM format and optimized it for high throughput screening to search for inhibitors. The goal of this project is to screen MLPCN's compound collection (MLSMR) for identifying the inhibitors of the interaction between CBF-beta and RUNX1 proteins as research probes. If these probes work well in the animal models, the ultimate goal of this project is to development a new drug treatment for this disease.
# This assay can not be used to assess how apparent inhibitors interfere with protein binding, and whether inhibitors specifically bind to either protein. Disruption of this protein-protein interaction, through any mechanism, is the intended target activity.
# The present data set was run to confirm the activity of hits from the primary screen using an orthogonal assay technology for measuring protein-protein interaction disruption.
# A TR-FRET (time resolved fluorescence resonance energy transfer) assay was performed using the same assay buffer, protein concentrations and incubation times as described previously in the AlphaScreen assay, except that terbium (Tb+) labeled anti-his-antibody and XL665 linked streptavidin were used to capture the binding signal. The Tb+ labeled anti-his-antibody captures His(6)-CBF and XL665 linked streptavidin binds to biotin-RUNX1. The binding of RUNX1 to CBFbrings Tb+ and XL665 to proximity resulting in a TR-FRET signal. Briefly, in a white 384-well plate, 10 µl/well of mixture of biotin-RUNX1 and His(6)-CBFwere incubated with 10 µl/well buffer (positive control) or 10 µl/well compounds (negative control) for 20 min followed by an addition of 10 µl/well of Tb+ labeled anti-his(6)-antibody and XL665 linked streptavidin. After 90 min of incubation in the dark, the assay plate was measured in the Envision plate reader using TR-FRET detection mode. For the 1536-well plate format, 3 µl/well mixture of biotin-RUNX1 and His(6)-CBF (30 nM per protein) was incubated with 23 nl/well compound (dissolved in 100% DMSO) or the equivalent DMSO concentration (positive control) for 30 min followed by the addition of 1 µl/well of 0.44 ng Tb+ labeled anti-his(6)-antibody and 5 nM streptavodin-XL665. After 90 min of incubation, the assay plate was measured in the Envision plate reader.
# The TR-FRET assay for detecting interaction between HIV-I Tat and […] was similarly performed with the recombinant full-length HIV-I Tat CLADE B and HIV-I Tat Biotin conjugated proteins supplied by Diatheva (Fano, Italy). Briefly, the His-CBF and Biotin-RUNX1 complex at a working concentration of 83.3 nM per protein were pre-incubated in assay buffer for 10 minutes on ice. Then HIV-I Tat or unlabeled CBF were added to reach final concentrations (Supplementary Figure 4b) and incubated for 5 minutes. Finally anti-His antibody and streptavidin-XL665 at a final concentration of 2.2 ng and 5 nM, respectively, were added to the plate, which was incubated for 1 hr prior to reading on the PerkinElmer Envision plate reader.
# Keywords: MLSMR, MLPCN, NIH Roadmap, qHTS, NCGC, Core binding factor, CBF, CBF-beta, Acute myeloid leukemia
# On the % scale 0 is the no-effect control and ±100 the full control effect; potency means the concentration at half of the fitted maximal effect.
SMILES,Potency,"activity change, negative = inhibition"
Cn1c(O)c(/C=N/N2CCOCC2)c(=O)[nH]c1=S,,-13.8% (inactive)
CCCCc1ccc(C(=O)O)nc1,,-1.88% [at 82.4 µM] (inactive)
CCC(=NCc1cccnc1)c1c(O)n(-c2ccccc2C)c(=O)[nH]c1=O,,-2.88% (inactive)
NC(Cc1cc(O)c(O)cc1O)C(=O)O (stereo not given),10000 nM (active),
CC(C)[C@@]1(NC(=O)[C@H]2CC3c4cccc5[nH]cc(c45)C[C@H]3N(C)C2)O[C@@]2(O)C3CCCN3C(=O)[C@@H](Cc3ccccc3)N2C1=O (stereo not given in full),,9.43% (inactive)
CN(N=O)c1cc(O)ccc1O,,20.1% [at 82.4 µM] (inactive)
O=c1[nH]c(=S)n(-c2ccccc2)c(O)c1C=NCc1ccccn1,,1.8% (inactive)
Cc1cc(OC(=O)N(C)C)nc2c1c(C)nn2C,,-8.88% (inactive)
O=C(O)CCCCC1SCC2NC(=O)NC21 (stereo not given),20 nM (active),
CCC(=Nc1cccc(C(F)(F)F)c1)c1c(O)n(C)c(=O)n(C)c1=O,,5.85% (inactive)
CC1CN=C(Nc2ccc(F)c(Cl)c2)S1 (stereo not given),,6.88% (inactive)
Cc1onc(-c2c(Cl)cccc2Cl)c1C(=O)Nc1ccc2c(C(F)(F)F)cc(=O)oc2c1,,1.55% (inactive)
COC1C(OC(=O)c2ccc(C)[nH]2)C(O)C(Oc2ccc3c(O)c(NC(=O)c4ccc(O)c(CC=C(C)C)c4)c(=O)oc3c2Cl)OC1(C)C (stereo not given),,4.43% (inactive)
CN(N=O)c1ccc(O)c(O)c1,2510 nM (active),
O=C(O)CN1C(=O)CN=C(c2ccccn2)c2cc(Cl)ccc21,,6.91% (inactive)
